Assay outcomes (PubChem)
Only some compounds are listed: those with a hit (about 32% of all), similar ones and a draw of the others.
PostGolgi yeast – phenotypic screen on post-Golgi transport, primary screen | post-Golgi transport phenotypic cell assay | inhibition, % at 10 µM | 98,000 tested, 0.9% active | AID 739, 2007;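 also: yeast cells grown in 1536-well plates; yeast grown about 18 h at 30C before absorbance read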
CYP2C19 act – human CYP2C19 activators, primary screen, biochemical, luminescence. recombinant CYP2C19, luciferin-H EGE luminescence; active compounds read high; 0 = fully inhibited enzyme, 1 = untreated enzyme. 96,000 tested, under 10 active. AID 1025, 2008. Cytochrome P450 2C19 (Homo sapiens), P33261. activation factor at 5 µM;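 active = activation factor of at least 2 at 5 µM in the primary screen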
Target sequence (P33261 whole entry, looked up): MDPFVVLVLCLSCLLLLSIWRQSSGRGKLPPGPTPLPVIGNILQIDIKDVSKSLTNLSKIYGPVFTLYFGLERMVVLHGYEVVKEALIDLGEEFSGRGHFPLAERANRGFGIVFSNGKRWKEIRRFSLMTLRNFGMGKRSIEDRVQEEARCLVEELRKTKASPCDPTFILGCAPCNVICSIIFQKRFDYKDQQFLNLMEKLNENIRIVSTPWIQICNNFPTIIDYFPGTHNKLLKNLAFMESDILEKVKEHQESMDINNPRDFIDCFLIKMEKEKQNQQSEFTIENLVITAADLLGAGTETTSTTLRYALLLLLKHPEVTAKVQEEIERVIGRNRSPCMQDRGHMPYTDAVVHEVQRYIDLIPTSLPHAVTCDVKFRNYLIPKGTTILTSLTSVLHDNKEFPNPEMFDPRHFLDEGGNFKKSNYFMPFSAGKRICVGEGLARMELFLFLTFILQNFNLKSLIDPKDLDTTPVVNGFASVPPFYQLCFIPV
PostGolgi ctrl – growth inhibition of yeast control strain, primary screen, counter-screen for post-Golgi transport modulator project; efflux-deficient yeast background strain, growth absorbance A615, 16 h; inhibition, % at 10 µM; 98,000 tested, 5% active; AID 738, 2007
CYP2C9 inhib – blockers of cytochrome P450 2C9 activity – biochemical, luminescence, ADME assay, primary screen | P11712 | CYP2C9 Supersomes, luciferin-H conversion | inhibition, % at 5 µM | 96,000 tested, 20% active | AID 777, 2007;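 active = blocking of liver enzyme CYP2C9 beyond about 50% at 5 µM, limit read from the data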
CYP2C19 inhib – blockers of cytochrome P450 2C19 activity – biochemical, luminescence, ADME assay, primary screen; P33261; CYP2C19 Supersomes, luciferin-H EGE luminescence, 30 min; inhibition, % at 5 µM; 96,000 tested, 21% active;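 active = CYP2C19 inhibition above a set limit at 5 µM in the primary screen, cut at about 50% in these data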
CYP2C9 act – human CYP2C9 activators, primary screen, biochemical, luminescence; Cytochrome P450 2C9 (Homo sapiens), P11712; recombinant CYP2C9, luciferin-H conversion; active compounds read high; factor 1 = untreated enzyme, 0 = blocked; activation factor at 5 µM; 96,000 tested, 1.4% active;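 active = activation factor of 2 or more for CYP2C9 at a 5 µM dose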
Each line names hits and unclear results; the compound was inactive in the other large screens. Rule as the data show it, unless noted: active = inhibition above about 30%; inactive = the rest.

S=C(Nc1ccccc1)Nc1nc2ccccc2n1CCOc1ccccc1	PostGolgi ctrl 31.7
O=C1C2=C(Nc3ccccc3SC2c2ccco2)c2ccccc21 (stereo unspecified)	PostGolgi ctrl 72, CYP2C9 inhib 78
COc1ccc(/C=N/n2c(SC)nnc(C(C)(C)C)c2=O)cc1OC	CYP2C9 inhib 57, CYP2C19 inhib 71
CCSc1nnc(NC(=O)CSc2nc3c(c(=O)n2CC)SC(C)C3)s1 (stereo unspecified)	none
COc1cccc(NC(=S)N(CCc2nc3cc(C)c(C)cc3[nH]2)Cc2cccnc2)c1	none
Cc1nc(NC(=O)c2ccccc2)sc1-c1csc(Nc2cccc(Cl)c2)n1	none
Cc1nc(-c2cccc(S(=O)(=O)N3CCC(C)CC3)c2)cs1	PostGolgi ctrl 38
CCCCNC(=O)c1ccc(CS(=O)(=O)c2cccc(C(F)(F)F)c2)o1	CYP2C19 inhib 71
Cc1ccc(CCNC(=O)NC(C)(C)C)cc1	none
COc1ccc(NC(=O)c2ccccc2Cl)cc1NC(=O)CN1CCOCC1	none
N=c1c(C(=O)NCc2ccco2)cc2c(=O)n3ccccc3nc2n1Cc1ccc(Cl)cc1	PostGolgi ctrl 35, CYP2C9 inhib 64
Cc1c(O)ccc2c3c(c(=O)oc12)CCCC3	CYP2C19 inhib 68.7, CYP2C9 act 3
CCOC(=O)c1cc(C(O)(C(F)(F)F)C(F)(F)F)c(/N=C/N(C)C)o1	none
CCn1cc(C(=O)NCCCN2CCC(C)CC2)c(=O)c2cc(S(=O)(=O)N3CCCC3)ccc21	none
CCCCOCCCNC(=O)Cc1ccccc1OC	CYP2C19 inhib 73
CN(C)/C=C(\C#N)C(=O)c1cccc(Oc2ccc(Br)cc2)c1	CYP2C19 inhib 92.0
C=CCNC(=O)c1cccc(C(F)(F)F)c1	none
O=C(Nc1ccccc1)C1CCN(c2nccs2)CC1	CYP2C19 inhib 85
CCc1cc2c(=O)n(Cc3ccco3)c(SCc3c(C)noc3C)nc2s1	PostGolgi ctrl 32.5, CYP2C9 inhib 90.2, CYP2C19 inhib 51.1
Cn1c(SCC(=O)NC(C)(C)C)nnc1-c1ccc(C(C)(C)C)cc1	CYP2C9 inhib 53
O=C(C1COc2ccccc2O1)N1CCN(Cc2ccc3c(c2)OCO3)CC1 (stereo unspecified)	PostGolgi yeast 65
C=CCNC(=O)c1onc(CSc2ccc(F)cc2)c1C(=O)NCCOC	PostGolgi ctrl 46, CYP2C19 inhib 98
Cc1ncc(CSc2nc3ccccc3[nH]2)c(N)n1	none
COc1ccc(C(C(=O)NC(C)(C)C)N(C(=O)CNC(=O)c2cccs2)c2ccc(C(C)C)cc2)cc1OC (stereo unspecified)	none (no result: CYP2C19 act, CYP2C9 inhib, CYP2C19 inhib, CYP2C9 act)
COc1ccccc1N1CCN(c2cc(=O)n(Cc3ccc(F)cc3)c(=O)[nH]2)CC1	none (no result: CYP2C19 act, CYP2C9 inhib, CYP2C19 inhib, CYP2C9 act)
C#CCn1cc[n+](CC(=O)N(C)C)c1	none
Cc1ccc(Cl)cc1N1CCN(C(=O)c2ccc(NS(=O)(=O)c3c(C)noc3C)cc2)CC1	CYP2C9 inhib 100
COc1ccccc1N1CCN(C(=O)Cn2nc(C(F)(F)F)c3c2CCC3)CC1	none
O=C(NCCCN1CCCC1=O)c1ccc2c(c1)OCO2	none
CC(C)(C)NC(=O)C(=O)NNC(=O)C12CC3CC(CC(C3)C1)C2	none
Cc1[nH]nc2c1C(c1cccc(OC(=O)N3CCOCC3)c1)C(C#N)=C(N)O2 (stereo unspecified)	none
CCC(=O)Nc1ccccc1C(=O)N1CCCC1	none
O=C(Nc1ccc(CN2CCOCC2)cc1)c1cc2ccccc2o1	PostGolgi yeast 37.7
O=C(c1ccco1)N1CCC(c2ccccc2)C1 (stereo unspecified)	CYP2C9 inhib 51, CYP2C19 inhib 78
O=C1Nc2c(c(=O)[nH]c(=O)n2-c2ccccc2)C1(Nc1ncccn1)C(F)(F)F (stereo unspecified)	none
Cc1c(Nc2nc3ccccc3nc2N2CCN(c3ccccc3)CC2)c(=O)n(-c2ccccc2)n1C	PostGolgi ctrl 34, CYP2C9 inhib 75
COC(=O)c1cc(OC)c(OC)cc1NC(=O)CSc1ccccc1	PostGolgi ctrl 43, CYP2C19 inhib 65
COc1ccc(/C(O)=C2/C(=O)C(=O)N(CCCN(C)C)C2c2ccccc2)cc1Cl (stereo unspecified)	none
CCCCN(CC)C(=O)Cn1c(=O)sc2ccccc21	none
Fc1ccccc1CSc1nc2ncc(Br)cc2[nH]1	CYP2C9 inhib 78, CYP2C19 inhib 87
O=C(COc1ccc(Cl)cc1)N1CCN(c2ncccn2)CC1	CYP2C9 inhib 53.6, CYP2C19 inhib 66.6
Cc1oc2c(CN(C)C)c(O)ccc2c(=O)c1-c1ccc2ccccc2n1	PostGolgi ctrl 35.4
O=C(NCc1ccco1)c1cccc(S(=O)(=O)N2CCOCC2)c1	none
CCN(CC)CCNC(=O)c1ccccc1N	CYP2C9 inhib 56.2, CYP2C19 inhib 66.6
CCOC(=O)C1=C(N)Oc2cc(O)ccc2C1c1cccnc1 (stereo unspecified)	CYP2C9 inhib 90, CYP2C19 inhib 89
COC(=O)[C@H](C)NC(=O)NC1CCN(Cc2ccccc2)CC1	none
CCOC(=O)N1CCN(C(=O)c2ccc(NC(=O)c3ccc(C)cc3)cc2)CC1	CYP2C9 inhib 70.4
COc1ccc(C2C(C(=O)Nc3cccc(C)n3)c3ccccc3C(=O)N2C)cc1 (stereo unspecified)	none
CCOC(=O)c1ccc(NC(=O)C2(c3ccc(OC)cc3)CCCC2)cc1	none
CC(C)(C)NC(=O)C(c1ccncc1)N(C(=O)Cn1nnc(-c2cccs2)n1)C1CCCCC1 (stereo unspecified)	CYP2C9 inhib 75.6, CYP2C19 inhib 68.6
Cc1cc(C)c2c(c1)/C(=N/NS(=O)(=O)c1ccc(Br)cc1)CCC2	none
Cc1cccc(C)c1NC(=O)COc1cccc(/C=N/NC(=O)C(=O)NCc2ccccc2)c1	none
O=c1[nH]c(=O)n(CCO)c2nnn(Cc3ccccc3)c12	none
CCOCCCNC(=O)C(c1ccc(C)cc1)N(Cc1ccc2c(c1)OCO2)C(=O)CNC(C)=O (stereo unspecified)	none (no result: CYP2C19 act, CYP2C9 inhib, CYP2C19 inhib, CYP2C9 act)
CC(=O)NCCn1c(SCC#N)nc2ccccc2c1=O	none
COc1ccc2cc(C(=O)NC3CCCCC3)c(=O)oc2c1	CYP2C9 inhib 70.5, CYP2C19 inhib 95.6
Cc1ccc(S(=O)(=O)Nc2cccc3cccnc23)cc1	none
Cc1ccc(-c2ccc(/C=C3\C(=O)ON=C3c3ccccc3)o2)c([N+](=O)[O-])c1	CYP2C9 inhib 100
CCSc1nnc(NC(=O)CSc2nc3c(c(=O)n2C)SC(C)C3)s1 (stereo unspecified)	CYP2C9 inhib 62.5
Cc1cc2oc(=O)cc(CSc3nc(N)cc(N)n3)c2cc1C	none
